From PubChem BioAssay (NCI)
Compounds without any hit were thinned out: in the full panel of roughly 83,000, 20% have a hit.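 96-well plates, one dose, 48 hours. Percent growth reported; active if below 10.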 Unmarked numbers belong to inactive results. Active and inactive are the calls of the source.

Columns and labels:
Assay in all cases: NCI-60 one-dose screen, 48 h (100 = growth as untreated, 0 = no growth, -100 = all killed)
Conditions in all cases: 10 µM unless noted
[1] = system: NCI-H23 lung
[2] = system: NCI-H226 lung
[3] = system: NCI-H322M lung
[4] = system: HOP-62 NSCLC
[5] = system: NCI-H460 lung
[6] = system: HOP-92 NSCLC
[7] = system: NCI-H522 lung
[8] = system: A549/ATCC NSCLC
[9] = system: 786-0 renal
[10] = system: COLO 205 colon
[11] = system: DU-145 prostate
[12] = system: K-562 leukemia
[13] = system: MALME-3M melanoma
[14] = system: MDA-MB-231 breast
[15] = system: RXF 393 renal
[16] = system: SF-268 CNS
[17] = system: SF-295 CNS
[18] = system: SF-539 CNS
[19] = system: UACC-257 melanoma
[20] = system: M14 melanoma

Row | Structure (SMILES) | growth [1] | growth [2] | growth [3] [%] | growth [4] | growth [5] | growth [6] | growth [7] | growth [8] | growth [9] | growth [10] | growth [11] | growth [12] | growth [13] | growth [14] | growth [15] | growth [16] | growth [17] | growth [18] | growth [19] | growth [20]
1 | O=C(Nc1cc(Nc2ncccc2-c2ncnc3nc[nH]c23)ccc1F)c1cc(C(F)(F)F)cc(C(F)(F)F)c1 | -3.98% (active) | 16.8% | 46.7 | -14.4% (active) | -30.4% (active) | -31.3% (active) | 11.7% | 0.774% (active) | -3.09% (active) | -60.2% (active) | 20.9% | -13.7% (active) | -58.4% (active) | -51.3% (active) | -63.4% (active) | 21.8% | -52.8% (active) | -56% (active) | -0.588% (active) | -41.7% (active)
2 | CCOCCc1c(O)nc(SC)[nH]c1=O | 91.9% | 92% | 111 | 93.3% | 107% | 99.1% | 94.7% | 103% | 103% | 105% | 107% | 112% | 130% | 111% | 161% | 116% | 113% | 93.7% | 23.9% | 98.9%
3 | COc1ccc(C(=O)c2cc(F)c(F)c(OC)c2F)cc1OC(=O)CCl | 58.3% | 105% | 75.8 | 39% | 20.5% | 52.9% | 30.6% | 53.8% | 89.6% | 108% | 57.2% | 15.7% | 57% | 48.8% | 69.7% | 58.7% | 85.2% | 25.6% | 72% | -3.12% (active)
4 | NS(=O)(=O)c1ccc(N2Cc3cc(Cl)ccc3OC3=C2C(=O)N(CC2CCCCC2)C3=O)cc1 | -36.5% (active) | -23.5% (active) | 65.4 | -60.9% (active) | -55.1% (active) | -76.6% (active) | -68.6% (active) | -43.5% (active) | -84.7% (active) | -83.2% (active) | -94% (active) | -38% (active) | -77% (active) | -74.5% (active) | -89.7% (active) | -83.9% (active) | -19.3% (active) | -99.4% (active) | -79% (active) | -67.7% (active)
5 | CC1=C/C(=N\N=C2/C=C(C)CC(C)(C)C2)CC(C)(C)C1 | 102% | 106% | 92.7 | 90.9% | 104% | 92.3% | 81.4% | 88.6% | 102% | 119% | 105% | 86.9% | 96.4% | 106% | 114% | 93.4% | 102% | 105% | 90.2% | 103%
6 | CCCCOc1nc2ccc(C)cc2cc1/C=C/C(=O)/C=C/c1ccc2c(c1)OCO2 | 82.4% | 96.3% | 88 | 112% | 103% | 80.6% | 60.6% | 78.3% | 97.9% | 123% | 82.8% | 69.1% | 106% | 92.8% | 108% | 75.4% | 105% | 109% | 73.3% | 52.4%
7 | COc1ccc(-c2nnc(N3CCN(C(=O)CN4CCN(c5ccccc5)CC4)CC3)nc2-c2ccc(OC)cc2)cc1 | 48.3% | 46.7% | 77.3 | 58.9% | 14% | 23.2% | 14.2% | 28% | 33.7% | 17.5% | 57.8% | 4.73% (active) | 34.2% | 65.1% | -9.53% (active) | 52.8% | -23% (active) | 46.6% | 31.2% | 49%
